In PubChem BioAssay:
Unmarked numbers belong to inactive results. No rule for the calls is given here.

The molecules below were run against Pantothenate synthetase (Mycobacterium tuberculosis (strain ATCC 25618 / H37Rv)) (UniProt P9WIL5) (assay: Coupled enzyme confirmation of inhibitors against recombinant Mtb PanC (AID 375;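 also: 0% = full reaction with vehicle and 100% = no enzyme background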)). Details: coupled enzyme assay; at 10 µM, hits give high values.
Chain of Pantothenate synthetase (Mycobacterium tuberculosis (strain ATCC 25618 / H37Rv)) (P9WIL5 whole entry, looked up): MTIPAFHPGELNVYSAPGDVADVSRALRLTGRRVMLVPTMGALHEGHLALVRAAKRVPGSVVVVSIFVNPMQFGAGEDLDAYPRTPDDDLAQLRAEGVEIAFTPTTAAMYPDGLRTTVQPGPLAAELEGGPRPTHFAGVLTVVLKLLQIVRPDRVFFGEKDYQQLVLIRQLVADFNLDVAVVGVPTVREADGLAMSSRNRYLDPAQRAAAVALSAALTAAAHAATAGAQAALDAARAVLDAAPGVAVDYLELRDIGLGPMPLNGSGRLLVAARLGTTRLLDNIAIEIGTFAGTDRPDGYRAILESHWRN

| SMILES | inhibition |
| --- | --- |
| CC(=O)Nn1c(C)nnc1-n1nc(C)cc1C | 0% |
| CCCCOC(=O)CNc1nnc(SCC(=O)OCC)[nH]c1=O | 3% |
| N#Cc1c(-c2ccc3c(c2)OCO3)csc1N | 9% |
| CCCOc1nc(N)c(C#N)c(-c2ccccc2F)c1C#N | 4% |
| CCc1cccc2c(=O)c(C(=O)N3CCCCCC3)c[nH]c12 | 0% |
| CCOc1ccc(S(=O)(=O)n2c(C)nc3ccccc32)cc1 | 0% |
| CCOC(=O)C1=C(c2ccccc2)NC(=O)NC1c1ccc(N(C)C)cc1 (stereo not given) | 0% |
| O=C(Nc1ccccc1N1CCN(C(=O)c2ccc(Cl)cc2)CC1)c1cc2ccccc2o1 | 3% |
| CC(C)N(C(=O)CSc1nnc(-c2cc3ccccc3cc2O)n1Cc1ccco1)C(C)C | 1% |
| Cc1ccc2c(CNCc3ccco3)cc(=O)oc2c1 | 0% |
| O=C(NC1CCS(=O)(=O)C1)N1CCCCC1 (stereo not given) | 7% |
| COc1ccc2cc(C#N)c(NC(C)C)nc2c1 | 0% |
| Brc1ccc2[nH]ncc2c1 | 10% |
| COc1cccc(NC(=O)CSc2nnc(-c3cc(-c4ccccn4)nc4ccccc34)o2)c1 | 2% |
| COc1cccc(NC(=O)N(CCCN2CCOCC2)C(C)c2cc3cccc(OC)c3o2)c1 (stereo not given) | 0% |
| Cc1nc2sc(C(c3ccco3)N3CCN(c4ccccc4F)CC3)c(O)n2n1 (stereo not given) | 0% |
| CCS(=O)(=O)c1nc2ccccc2n1Cc1ccccc1Cl | 1% |
| COc1ccc(C(C)(C)C)cc1NC(=O)Nc1ccc2c(c1)OCO2 | 5% |
| CC(C)NC(=O)CSc1nnc(-c2ccc(C(C)(C)C)cc2)n1C | 1% |
| COC(C)(C)c1cc(C(C)(C)C)nc(N)n1 | 0% |

| SMILES | inhibition |
| --- | --- |
| COc1ccc(C(=O)N2CCN(C3CCCCC3)CC2)c(OC)c1 | 0% |
| COC(=O)c1ccccc1NC(=O)c1cc(-c2ccc(OC)c(OC)c2)on1 | 0% |
| COc1cccc(C2C(C(=O)c3cccs3)=C(O)C(=O)N2CCCn2ccnc2)c1OC (stereo not given) | 0% |
| COc1ccccc1C(=O)Nc1ccc(S(=O)(=O)N2CCOCC2)cc1 | 6% |
| COc1ccc(CC(=O)Nc2c3c(nn2-c2cccc(Cl)c2)CS(=O)(=O)C3)cc1 | 0% |
| O=C1c2ccccc2NC(c2cccc(F)c2)N1Cc1ccco1 (stereo not given) | 0% |
| CCC(CC)C(=O)NCCc1cc2ccc(C)cc2[nH]c1=O | 0% |
| CC(=O)N1CCN(c2ccc(NC(=O)c3ccc(C(C)(C)C)cc3)cc2)CC1 | 0% |
| CCOC(=O)Cc1cc(=O)n2[nH]c(C)c(-c3ccc(OC)cc3)c2n1 | 6% |
| CC(CN1CCN(C)CC1)OC(=O)c1ccc(Cl)cc1Cl (stereo not given) | 0% |
| COc1ccc(CN(C(=O)c2oc3ccccc3c2C)C2CCS(=O)(=O)C2)cc1 (stereo not given) | 0% |
| COc1ccc(-n2c(Cc3cccn3C)nnc2SCC(=O)Nc2ccccc2)cc1 | 0% |
| c1ccc(Cc2nnc3n2CCCCC3)cc1 | 6% |
| O=C(COC(=O)Cc1cccc(C(F)(F)F)c1)NCC1CCCO1 (stereo not given) | 3% |
| Cc1noc(C)c1CSc1nnc2scc(-c3ccc(Cl)cc3)n12 | 0% |
| CCCNC(=O)NC1C(NC(=O)NCCC)N(C)C(=O)N1C (stereo not given) | 5% |
| N#Cc1nc(-c2cccs2)oc1NCCc1ccccc1 | 0% |
| O=C(NCc1nnc(SCC(=O)N2CCCCCC2)o1)c1ccco1 | 8% |
| CCn1c(-c2cc(Br)ccc2O)n[nH]c1=S | 0% |
| C=CCSc1nnc(NC(=O)c2ccc(S(=O)(=O)NCC3CCCO3)cc2)s1 (stereo not given) | 1% |
